This is an account of results in a collection of fitness landscapes (doi:10.1016/j.celrep.2020.107928).

Whole data set: some 81,000 sequences, median “one-hybrid fitness for binding parS DNA” near -0.17, cut for the highest 2% near 0.51. What follows is part of a selection rich in the highest values, with near analogues and random picks from the rest.

B1: Caulobacter ParB omega fusion; a variant is named by its letters at X, in order, B8GW30 (parent)
chain: MESVVVGEPGMSEGRRGLGRGLSALLGEVDAAPAQAPGEQLGGSREAPIEILQRNPDQPRRTFREEDLEDLSNSIREKGVLQPILVRPSPDTAGEYQIVAGERAWRAAQRAGLKTVPIMVRELDDLAVLEIGIIENVQRADLNVLEEALSYKVLMEKFERTQENIAQTIGKSXSHVANXMRLLXLPDEVQSYLVSGELTAXHARAIAAAADPVALAKQIIEGGLSVRETEALARKAPNLSAGKSKGGRPPRVKDTDTQALESDLSSVLGLDVSIDHRGSTGTLTITYATLEQLDDLCNRLTRGI

This test covers variants of B1. The test can be described thus: one-hybrid fitness for binding parS DNA (scaled: cognate 1, non-cognate 0); higher = stronger binding. To be noted: with parS DNA site. The method in brief: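 Fitness here means the log change in variant-to-wild-type read ratio between plasmids sequenced before and after selection. That scale was set so cognate equals 1 and non-cognate equals 0. The selection was a bacterial one-hybrid screen of Caulobacter ParB libraries, four specificity codons randomised, in E. coli USO carrying a HIS3 reporter with the site 19 bp from the promoter, grown 48 hours at 37°C on M9-minus-histidine with 0.1 mM IPTG and 5 mM 3-AT.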
With RFPG, the “one-hybrid fitness for binding parS DNA” value was 0.502. As for RFWS, the “one-hybrid fitness for binding parS DNA” value amounted to 0.836. On to RFIP, for which the “one-hybrid fitness for binding parS DNA” value is at most 0.2. Then RFIS, with 0.777; and RFWP, with at most 0.2; and RFIC, with 0.657. For RFIH, the “one-hybrid fitness for binding parS DNA” value is at most 0.2. As for NFIG, the “one-hybrid fitness for binding parS DNA” value is at most 0.2. In the case of RFIG, the “one-hybrid fitness for binding parS DNA” value came out at 0.685. Turning to RFWN, the “one-hybrid fitness for binding parS DNA” value was at most 0.2. The value for RFPC was 0.424; that for EHMG was at most 0.2; that for LHVL was at most 0.2. Consider AIIN, for which the “one-hybrid fitness for binding parS DNA” value was at most 0.2. Then FIYG, with at most 0.2. With PRHT, the “one-hybrid fitness for binding parS DNA” value is at most 0.2. As to KCHS, the “one-hybrid fitness for binding parS DNA” value is at most 0.2.

On to KAGT, for which the “one-hybrid fitness for binding parS DNA” value was at most 0.2. For QCPW, the “one-hybrid fitness for binding parS DNA” value is at most 0.2. Regarding RFRD, the “one-hybrid fitness for binding parS DNA” value is at most 0.2.

RFYD: the “one-hybrid fitness for binding parS DNA” value was at most 0.2.

As to RFRN, the “one-hybrid fitness for binding parS DNA” value came out at 0.429. The value for RFLS was 0.997; that for RFPH was at most 0.2.

As for RFYP, the “one-hybrid fitness for binding parS DNA” value was at most 0.2.

With RFLD, the “one-hybrid fitness for binding parS DNA” value was at most 0.2. Then RFLN, with 0.415; and RFPD, with at most 0.2; and RFPS, with 0.551. The value for RFYS was 1.01; that for RFRS was 0.954; that for PVIC was at most 0.2. Turning to MHEG, the “one-hybrid fitness for binding parS DNA” value is at most 0.2. As for VPDG, the “one-hybrid fitness for binding parS DNA” value is at most 0.2. As for LNYC, the “one-hybrid fitness for binding parS DNA” value was at most 0.2. In the case of HRFQ, the “one-hybrid fitness for binding parS DNA” value is at most 0.2. The value for VPPW was at most 0.2. Regarding SFRA, the “one-hybrid fitness for binding parS DNA” value is at most 0.2.

Regarding RFIA, the “one-hybrid fitness for binding parS DNA” value turned out to be 0.373. Then KFQA, with at most 0.2. Then RFQA, with 0.579. Take RFYA: the “one-hybrid fitness for binding parS DNA” value is 0.578. Turning to DFQA, the “one-hybrid fitness for binding parS DNA” value was at most 0.2. Then RFPA, with at most 0.2.

With RFCA, the “one-hybrid fitness for binding parS DNA” value came to 0.518. RFRA: the “one-hybrid fitness for binding parS DNA” value came out at 0.602. Turning to NFRA, the “one-hybrid fitness for binding parS DNA” value was at most 0.2. Then ANER, with at most 0.2; and NGTK, with at most 0.2; and GATP, with at most 0.2. With TTRY, the “one-hybrid fitness for binding parS DNA” value was at most 0.2. Turning to HALT, the “one-hybrid fitness for binding parS DNA” value was at most 0.2.

As for WTPL, the “one-hybrid fitness for binding parS DNA” value was at most 0.2.

For the variant KHYV, the “one-hybrid fitness for binding parS DNA” value is at most 0.2. Then QFRS, with at most 0.2; and DFDT, with at most 0.2; and DFHT, with at most 0.2. With RFGT, the “one-hybrid fitness for binding parS DNA” value is 0.775.

As for RFWT, the “one-hybrid fitness for binding parS DNA” value stood at 0.649. For NFWT, the “one-hybrid fitness for binding parS DNA” value is at most 0.2. On to RFDR, for which the “one-hybrid fitness for binding parS DNA” value is at most 0.2. Take RFHD: the “one-hybrid fitness for binding parS DNA” value was at most 0.2. As to NFGT, the “one-hybrid fitness for binding parS DNA” value was at most 0.2. With RFHT, the “one-hybrid fitness for binding parS DNA” value came out at 0.853. RFDT: the “one-hybrid fitness for binding parS DNA” value stood at 0.693. On to RFGP, for which the “one-hybrid fitness for binding parS DNA” value was at most 0.2.

For the variant RFWD, the “one-hybrid fitness for binding parS DNA” value was at most 0.2. With FTEL, the “one-hybrid fitness for binding parS DNA” value is at most 0.2. Take WFGR: the “one-hybrid fitness for binding parS DNA” value is at most 0.2. Take AVPM: the “one-hybrid fitness for binding parS DNA” value is at most 0.2.

As for IHAA, the “one-hybrid fitness for binding parS DNA” value was at most 0.2. GDDN: the “one-hybrid fitness for binding parS DNA” value is at most 0.2.

For RFCR, the “one-hybrid fitness for binding parS DNA” value was at most 0.2. As for RFSN, the “one-hybrid fitness for binding parS DNA” value is 0.377. The value for RFST was 0.841; that for RFCT was 0.725; that for NFST was at most 0.2. As for RFIT, the “one-hybrid fitness for binding parS DNA” value turned out to be 0.508.

NFRT: the “one-hybrid fitness for binding parS DNA” value was at most 0.2.

On to RFPT, for which the “one-hybrid fitness for binding parS DNA” value was determined as 0.376. As to RFRH, the “one-hybrid fitness for binding parS DNA” value worked out at 0.219.

For RFRT, the “one-hybrid fitness for binding parS DNA” value turned out to be 0.9.

In the case of SFCT, the “one-hybrid fitness for binding parS DNA” value is at most 0.2. Regarding RFYT, the “one-hybrid fitness for binding parS DNA” value came out at 0.801. Then SRLA, with at most 0.2; and RPYM, with at most 0.2.

Regarding QLWS, the “one-hybrid fitness for binding parS DNA” value is at most 0.2. Regarding QWRP, the “one-hybrid fitness for binding parS DNA” value was at most 0.2.

On to YTDG, for which the “one-hybrid fitness for binding parS DNA” value is at most 0.2. The value for VYTC was at most 0.2. Then AQSP, with at most 0.2; and FRLV, with at most 0.2; and MRTY, with at most 0.2. In the case of DFLT, the “one-hybrid fitness for binding parS DNA” value is at most 0.2. For RFLT, the “one-hybrid fitness for binding parS DNA” value was found to be 0.75. For RFNN, the “one-hybrid fitness for binding parS DNA” value was determined as 0.411. Turning to RFQP, the “one-hybrid fitness for binding parS DNA” value is at most 0.2. For RFNP, the “one-hybrid fitness for binding parS DNA” value is at most 0.2. Then RFQD, with at most 0.2.

With RFLP, the “one-hybrid fitness for binding parS DNA” value is at most 0.2. As to RFNT, the “one-hybrid fitness for binding parS DNA” value came to 0.862. The value for RFQT was 0.8. On to WYGN, for which the “one-hybrid fitness for binding parS DNA” value is at most 0.2. The value for YMRM was at most 0.2; that for YQRV was at most 0.2. Then AIED, with at most 0.2; and TPRA, with at most 0.2. Take QTSF: the “one-hybrid fitness for binding parS DNA” value was at most 0.2. Take AAYQ: the “one-hybrid fitness for binding parS DNA” value is at most 0.2.

As to WMAR, the “one-hybrid fitness for binding parS DNA” value is at most 0.2. Take RVKY: the “one-hybrid fitness for binding parS DNA” value was 0.664. In the case of RVDY, the “one-hybrid fitness for binding parS DNA” value is 0.427. The value for RVYY was 0.495; that for RCLY was 0.49. With RVVY, the “one-hybrid fitness for binding parS DNA” value came out at 0.413.

As to RVLY, the “one-hybrid fitness for binding parS DNA” value was 0.508. Regarding RVRY, the “one-hybrid fitness for binding parS DNA” value worked out at 0.583. Then TIST, with at most 0.2; and CHTY, with at most 0.2; and TCYR, with at most 0.2. Take QKCY: the “one-hybrid fitness for binding parS DNA” value was at most 0.2. Consider TNVQ, for which the “one-hybrid fitness for binding parS DNA” value is at most 0.2.

For the variant CETD, the “one-hybrid fitness for binding parS DNA” value was at most 0.2.

ADRH: the “one-hybrid fitness for binding parS DNA” value was at most 0.2. As for QVQF, the “one-hybrid fitness for binding parS DNA” value was at most 0.2. Consider RRYP, for which the “one-hybrid fitness for binding parS DNA” value was at most 0.2. As to RRDH, the “one-hybrid fitness for binding parS DNA” value is at most 0.2.

On to RRYD, for which the “one-hybrid fitness for binding parS DNA” value was at most 0.2.

RRWP: the “one-hybrid fitness for binding parS DNA” value was at most 0.2.

Take RRIH: the “one-hybrid fitness for binding parS DNA” value is at most 0.2.

Regarding RRWS, the “one-hybrid fitness for binding parS DNA” value is 0.772. RRWD: the “one-hybrid fitness for binding parS DNA” value was at most 0.2. Consider RRIN, for which the “one-hybrid fitness for binding parS DNA” value stood at 0.304. Then RRYH, with at most 0.2. Regarding RRYS, the “one-hybrid fitness for binding parS DNA” value came out at 0.68. Take RRRH: the “one-hybrid fitness for binding parS DNA” value amounted to 0.592. For RRIS, the “one-hybrid fitness for binding parS DNA” value turned out to be 0.753. VFKT: the “one-hybrid fitness for binding parS DNA” value is at most 0.2.

Take HRKK: the “one-hybrid fitness for binding parS DNA” value is at most 0.2.

Regarding QLWG, the “one-hybrid fitness for binding parS DNA” value is at most 0.2.

Turning to RFHY, the “one-hybrid fitness for binding parS DNA” value was 0.462. Turning to RRPN, the “one-hybrid fitness for binding parS DNA” value is 0.246. The value for RRPD was at most 0.2; that for RRRS was 0.67; that for RRPS was 0.757. For RRLD, the “one-hybrid fitness for binding parS DNA” value is at most 0.2. Take RRLN: the “one-hybrid fitness for binding parS DNA” value worked out at 0.396. On to RRLS, for which the “one-hybrid fitness for binding parS DNA” value turned out to be 0.701. As for RRRD, the “one-hybrid fitness for binding parS DNA” value was at most 0.2. The value for RRRP was 0.203; that for MLQR was at most 0.2; that for HTWN was at most 0.2. The value for YCLV was at most 0.2.
